# Bioassay records: PubChem BioAssay, National Center for Advancing Translational Sciences (NCATS)
# KB-V1 cytotox: qHTS assay for MDR1-selective chemotherapeutics: Primary screen using the drug-selected MDR subline cells KB-V1; KB-V1 MDR cells viability, CellTiter-Glo, 72 h; Potency, µM (top dose mostly 46.1 µM), usual class: cytotoxic; 400,000 compounds, 3.4% hits; AID 1347076, 2019; note: % is set by controls: 0 for no effect and ±100 for the full control effect; nearly all actives have a fitted effect of over 60% in size
#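 Cytotoxicity toward P-gp-expressing KB-V1 cells was determined as loss of CellTiter-Glo luminescence after 72 h at 37 degrees C. Compounds were tested in quantitative HTS format across a concentration range, with curves fitted to normalized data.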
# MCF10A rerep: A quantitative high throughput screen for small molecules that induce DNA re-replication in MCF 10a normal breast cells; MCF 10A DNA re-replication, Hoechst nuclear intensity, 48 h; Potency, µM (series often up to 46.1 µM), for inactives: at the highest dose activity, positive = re-replication, usual class: activators; 350,000 compounds, 2.9% hits; note: % of control where 0% means no effect; nearly all actives have a fitted effect of over 50% in size
# KB-3-1 tox: qHTS assay for MDR1-selective chemotherapeutics: Primary screen using the parental adenocarcinoma cell KB-3-1; KB-3-1 viability, CellTiter-Glo ATP luminescence, 72 h; Potency, µM (top dose mostly 46.1 µM), usual class: cytotoxic; 400,000 compounds, 1.4% hits; note: % is set by controls: 0 for no effect and ±100 for the full control effect; nearly all actives have a fitted effect of over 60% in size
#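 Here the drug-naive KB-3-1 line serves as comparator for MDR sub-line selectivity; cells received compound titrations, 72 h at 37 °C, then CellTiter-Glo readout.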
# SW480 rerep: A quantitative high throughput screen for small molecules that induce DNA re-replication in SW480 colon adenocarcinoma cells | SW480 DNA re-replication, Hoechst DNA content imaging, 48 h | AID 624297, 2012 | 340,000 compounds, 1.8% hits | Potency, µM (highest dose often 46.1 µM), inactives show at the top dose re-replication activation, hits mostly activators; note: % of control where 0% means no effect; nearly all actives have a fitted effect of over 55% in size
#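 SW480 cells exposed to compounds for 48 hr at 37 C, 5% CO2, then Hoechst-stained 40 min. Nuclear DNA content imaged by fluorescence scanning (405 nm excitation, 500-530 nm emission); re-replication scored as increased high-intensity nuclei.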
# RORgamma inh: qHTS for inhibitors of ROR gamma transcriptional activity; Nuclear receptor ROR-gamma (Mus musculus), P51450; Drosophila S2 Gal4-RORgamma UAS-luciferase reporter, 20 h; Potency, µM (top dose mostly 53.6 µM), without a hit: at the top dose activity change, negative = inhibition, most hits filed as inhibitors; 310,000 compounds, 5.4% hits; note: % is set by controls: 0 for no effect and ±100 for the full control effect; nearly all actives have a fitted effect of over 60% in size
# Target sequence (P51450 whole entry, looked up, the tested form may be a part): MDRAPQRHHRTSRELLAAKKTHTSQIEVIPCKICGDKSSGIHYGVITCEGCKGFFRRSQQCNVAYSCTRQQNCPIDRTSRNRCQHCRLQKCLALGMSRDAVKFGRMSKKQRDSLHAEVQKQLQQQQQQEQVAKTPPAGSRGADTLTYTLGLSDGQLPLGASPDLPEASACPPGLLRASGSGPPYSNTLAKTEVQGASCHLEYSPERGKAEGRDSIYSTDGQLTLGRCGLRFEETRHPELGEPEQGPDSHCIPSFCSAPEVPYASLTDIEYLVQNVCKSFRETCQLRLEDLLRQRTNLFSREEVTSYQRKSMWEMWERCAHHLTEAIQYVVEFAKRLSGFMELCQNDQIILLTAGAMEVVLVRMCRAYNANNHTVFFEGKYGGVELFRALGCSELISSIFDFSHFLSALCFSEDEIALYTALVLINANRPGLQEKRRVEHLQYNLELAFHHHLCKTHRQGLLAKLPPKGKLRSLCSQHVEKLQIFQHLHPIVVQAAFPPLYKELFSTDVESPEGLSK
#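 Stable Schneider cell line, Gal4 DNA-binding domain fused to ROR gamma, UAS-luciferase. Cmpd 1 hr RT → CuSO4 700 uM final → 20 hr RT → luciferase reagent 10 min → luminescence.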
# Gal4-VP16 FLuc: VP16 counterscreen qHTS for inhibitors of ROR gamma transcriptional activity; Potency, µM (highest dose often 53.6 µM), for the others: at the highest dose activity, negative = inhibition, hits mostly inhibitors; 310,000 compounds, 3.5% hits; Drosophila S2 Gal4-VP16 UAS-luciferase, luminescence, 20 h;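 note: Gal4-VP16 expression switched on by copper sulfate through the metallothionein promoter; % is set by controls: 0 for no effect and ±100 for the full control effect; nearly all actives have a fitted effect of over 50% in size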
# The depositor's hits bear a star; i = inactive; u = inconclusive; x = no result given; [ ] = remark or other dose. Most compounds without a hit are left out; they make up all but 10% or so of the library. Calls come from the whole dose curve; as a rule, active = well fitted curve in the direction sought with a large enough effect; inconclusive = small, poorly fitted or top-dose-only effect, or another doubt; inactive = no such curve, though single readings can be large; an effect the other way counts as inactive or inconclusive. Potency is the fitted concentration of half-maximal effect.
SMILES,KB-V1 cytotox,MCF10A rerep,KB-3-1 tox,SW480 rerep,RORgamma inh,Gal4-VP16 FLuc
O=C(Cn1ncc2c(Cl)cccc21)NCc1cccc(Br)c1,i,x,i,x,x,x
COc1ccc(N2C(=S)N=C(Nc3cccc(C)c3)C23CCCCC3)cc1,i,-3%,i,-7%,2.2µM*,6.3µM*
Cc1nc(N2CCN(C(=O)c3ccco3)CC2)c2oc3ccccc3c2n1,u,u,12µM*,8.2µM*,13%,18%
Cc1ccc(NC(=S)N2CCC(c3nc4ccccc4s3)CC2)cc1C,i,-2%,i,-5%,4.5µM*,11µM*
COc1ccc(-c2nc(C)c(CCNS(=O)(=O)c3cc(C)c(C)cc3C)s2)cc1,18µM*,x,u,x,x,x
Cc1ccccc1-n1nnnc1SCC(=O)c1c(N)n(C2CC2)c(=O)[nH]c1=O,i,0%,i,-5%,x,x
CC(C)(C)/C(O)=C/c1nc2cc(Cl)ccc2oc1=O,i,u,i,22%,-36%,0%
C[C@H](NC(=O)c1nc[nH]c1C(=O)N[C@@H](C)c1ccccc1)C(=O)OC(C)(C)C,i,-4%,i,3%,2.8µM*,6.3µM*
COc1ccc(N2CCN(C(=O)CSc3nc4nc(C)cc(C)n4n3)CC2)cc1,21µM*,-4%,i,-5%,x,x
COc1ccc(-n2cc(CN3CCCC3)c(-c3cccc(F)c3)n2)cc1,i,u,i,16%,-15%,-3%
C(=C\c1ccccc1)/C=N/Nc1nc2ccccc2s1,i,-3%,i,-5%,7.9µM*,u
COc1ccc(C(=O)NC(=S)NCc2cccnc2)cc1Br,i,3%,i,u,u,u
O=C(Nc1cc(-c2nc3ncccc3o2)ccc1Cl)c1ccc([N+](=O)[O-])o1,u,1.3µM*,3.7µM*,1.3µM*,-13%,-16%
CC(C)Oc1ccccc1-c1nc(SCC(=O)c2ccc(F)cc2)n[nH]1,i,x,i,x,x,x
COc1ccc(C(=O)NC(=S)Nc2nnn(C)n2)cc1,i,-10%,u,11%,5.6µM*,-26%
O=c1[nH]c(/C=C/c2cccc3ccccc23)nc2ccccc12,i,u,i,u,25%,8%
COc1ccc(CNc2ncncc2-c2ccc3c(c2)OCO3)c(OC)c1,x,x,x,x,28%,-3%
COc1ccc(NC2CCCN(C(=O)CCCn3cncn3)C2)cc1OC (stereo not given),i,u,i,-10%,-1%,-10%
C=C(C)CNC(=S)N/N=C/c1ccc(N2CCOCC2)cc1,i,8%,i,-3%,2µM*,5µM*
COc1ccc(-n2c(SCC(=O)N3CCOCC3)nc(O)cc2=O)cc1,x,7%,x,2%,11µM*,0%
O=S(=O)(c1ccccc1)c1nc(Nc2cccc(O)c2)sc1Cl,u,29%,16µM*,u,45%,-3%
CCc1cc[n+](CC(=O)Nc2ccc(Cl)cc2Cl)cc1,i,29%,i,-4%,0%,-6%
Cc1ccc(-c2nc3ccc(Cl)cc3c(=O)n2O)cc1,i,u,u,u,u,11µM*
O=C(CSc1nc2sc3c(c2c(=O)n1-c1ccccc1)CCCC3)N/N=C/c1ccc(C(=O)O)cc1,i,0%,i,2%,-4%,-6%
Cc1cc(C(=O)N/N=C/c2ccc([N+](=O)[O-])s2)c2ccccc2n1,i,u,u,25%,5.6µM*,3.5µM*
